In the supplement of paper PMC6555819:

The sequences below were run on PPARg:RXRa DBDmut IVT, anti-RXR (DBD mutation: RXRa K156A/R161A, NR concentration 270 nM, RXRa partner concentration 90 nM) (assay: PBM binding z-score (relative to random genomic background probes); higher = stronger binding; sequences stand for … in GC…GCGATTGACAGCGTAGAATGAAGG).
Summary of the method: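 Binding buffer was PBS pH 7.4 with 2% milk, 0.02% Triton X-100, 1 mM DTT, 0.2 mg/mL BSA and 0.4 mg/ml salmon testes DNA. In it, ligand-free nuclear receptor dimers were incubated 1 h on custom Agilent 4×180K protein-binding microarrays carrying double-stranded probes. Antibodies against each partner (one per run) detected binding, and z-scores were calculated against random background probes after regression normalization of scanned fluorescence.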

Sequence	PBM binding z-score
TCGACTAGGTTACGGGGGCATTCAGGGATGAAGA	5.37
CTATGTAGGTTAAGGGGGACATTCAGTTTGAAAG	7.33
CCGAGTAGGTTAGGAGGGGGCATTCAGTGCGAAT	3.01
CTGTGTAGGTTAAGGGGGTCATTCAGTTTGAAAG	5.16
CTATGTAGGTTAAGGGGGTCACTCAGTTTGAAAG	7.55
TCGAGTAGGTTAAGGGGGCATTCAGGGATGAAGA	4.21
TCGAGTTGGTTACGGGGGCATTCAGGGATGAAGA	2.18
TCGAGTAGTTTACGGGGGCATTCAGGGATGAAGA	2.03
TCGAGTAGGTTACGGGGGCATGCAGGGATGAAGA	5.07
CCGAGTAGGGTACGAGGGGGCATTCAGTGCGAAT	2.87
CCGAGTAGGTTACGAGGGGGAATTCAGTGCGAAT	4.48
CCGAGTAGGTTACAAGGGGGCATTCAGTGCGAAT	4.32
CTATGTAGGTTAAGGGGATCATTCAGTTTGAAAG	7.23
TCGAGTAGGTTACGGGCGCATTCAGGGATGAAGA	2.38
TCGAGTAGGTTACGGGGGCATTTAGGGATGAAGA	5.1
CTATGTAGGTTTAGGGGGTCATTCAGTTTGAAAG	3.47
TCGAGTAGGTTACGGGGGCATTCCGGGATGAAGA	4.92
TCGAGTAGGTTACCGGGGCATTCAGGGATGAAGA	3.7
TCGAGTAGGTGACGGGGGCATTCAGGGATGAAGA	5.39
CCGAGTAGGTTACGAGGTGGCATTCAGTGCGAAT	4.75

Sequence	PBM binding z-score
CTATGTAGGGTAAGGGGGTCATTCAGTTTGAAAG	7.14
CTATGTAGGTTCAGGGGGTCATTCAGTTTGAAAG	3.32
CCGAGTAGTTTACGAGGGGGCATTCAGTGCGAAT	1.32
CCGAGTAGGTTACGAGGGTGCATTCAGTGCGAAT	4.66
TCGAGTAGGTTACGGGGGCATTCAAGGATGAAGA	4.93
CTATGTACGTTAAGGGGGTCATTCAGTTTGAAAG	3.42
TCGAGTAGGTTACGGGGGCTTTCAGGGATGAAGA	4.35
CCGAGTAGGTTACGAGGGGGCATTCTGTGCGAAT	4.91
TCGCGTAGGTTACGGGGGCATTCAGGGATGAAGA	2.78
TCGAGTAGGTTACGGGGGCATTCATGGATGAAGA	5.12
CTATGTAGGTTAAGGGGGTCATTCACTTTGAAAG	7.7
CCGAGTATGTTACGAGGGGGCATTCAGTGCGAAT	1.52
CTATGTAGGTTAAGGGCGTCATTCAGTTTGAAAG	7.33
CCGAGTAGGTTACGAGGGGGCAGTCAGTGCGAAT	4.71
CTATGTCGGTTAAGGGGGTCATTCAGTTTGAAAG	4.49
TCGAGTAGGTTAGGGGGGCATTCAGGGATGAAGA	4.38
CTTTGTAGGTTAAGGGGGTCATTCAGTTTGAAAG	7.24
TCGAGTAGGTTACGAGGGCATTCAGGGATGAAGA	3.87
TCGAGTAGGTTACGGAGGCATTCAGGGATGAAGA	3.09
